From PubChem
Hits are enriched below; roughly 2.8% of the tested compounds scored in any of these assays.
IDE cell inh: inhibits human insulin-degrading enzyme in HEK cells. FAbetaB cleavage, fluorescence polarization. inhibition, % at 5.59 µM. 0.41% of 320,000 active. AID 434962;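 active = percent inhibition above the average of all tested compounds plus 3 SD, set per screening campaign, cut at about 16% in these data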;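 also: IDE supplied by intact live HEK cells; FP after avidin binding of uncleaved biotin substrate so inhibition keeps polarization high; 0% = DMSO wells and 100% = 60 µM reference IDE inhibitor Ii1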
Granule exo inh: blocks lytic granule exocytosis. TALL-104 LAMP-1 surface exposure, flow cytometry; cells stimulated with thapsigargin and PMA. inhibition, % at 10 µM. AID 651702. 0.66% of 360,000 active;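 active = inhibition above about 55%, limit read from the data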
PP1 inh: blocks human PP1-alpha phosphatase, a PP5 counter-screen. P62136. purified PP1alpha, OMFP fluorescence. inhibition, % at 6.7 µM. 0.9% of 320,000 active;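 active = inhibition above the mean inhibition of all tested compounds plus 3 SD, computed separately for each screening campaign, cut at about 15% in these data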
SKKanGAS inh: SKKanGAS growth inhibition; S. pyogenes SKKanGAS, kanamycin growth, BacTiter-Glo, 6 h; inhibition, % at 7.5 µM; 1.3% of 300,000 active; AID 1662;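 active = mean replicate score, as percent of positive control median, at least 50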;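 also: strain carries kanamycin resistance gene driven by streptokinase promoter and grows in 40 µg/ml kanamycin; loss of luminescence reflects streptokinase promoter inhibition or plain growth inhibition; 0% = median of DMSO wells and 100% = positive control at its reference dose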
IDE cell activ: IDE (human) activation, cell-based; HEK cells, FAbeta-B cleavage, fluorescence polarization; 0% vehicle, 100% cell-free pure enzyme wells; activation, % at 5.96 µM; AID 493087; 0.073% of 340,000 active; P14735;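 active = activation above the mean of all tested compounds plus 3 SD, set per screening campaign, cut at about 17% in these data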
PP5 primary: blocks human protein phosphatase 5 activity; P53041; purified PP5c, OMFP substrate fluorescence; inhibition, % at 6.7 µM; 0.18% of 320,000 active; AID 1987;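 active = inhibition above the campaign's mean inhibition across all tested compounds plus 3 SD, cut at about 9.5% in these data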;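 also: 0% = DMSO only and 100% = 100 µM cantharidin control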
Target sequence (P53041 whole entry, looked up): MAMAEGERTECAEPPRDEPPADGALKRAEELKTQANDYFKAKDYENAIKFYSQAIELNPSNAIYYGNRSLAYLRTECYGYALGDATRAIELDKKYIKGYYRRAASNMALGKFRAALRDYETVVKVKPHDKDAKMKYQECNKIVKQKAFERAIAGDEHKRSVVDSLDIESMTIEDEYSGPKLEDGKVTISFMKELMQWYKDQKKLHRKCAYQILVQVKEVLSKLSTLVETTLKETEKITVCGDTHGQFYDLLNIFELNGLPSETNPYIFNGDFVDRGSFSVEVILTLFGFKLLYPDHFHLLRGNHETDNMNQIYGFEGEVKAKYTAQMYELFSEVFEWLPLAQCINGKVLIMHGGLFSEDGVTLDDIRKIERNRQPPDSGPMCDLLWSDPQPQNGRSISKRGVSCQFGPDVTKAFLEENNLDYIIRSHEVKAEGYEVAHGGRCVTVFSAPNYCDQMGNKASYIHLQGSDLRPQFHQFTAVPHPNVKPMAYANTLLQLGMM
The depositor's hits bear a star; ? = inconclusive; · = no result given.

SMILES | IDE cell inh | Granule exo inh | PP1 inh | SKKanGAS inh | IDE cell activ | PP5 primary
COc1cc(C(=O)NNC(=S)NC(=O)c2ccc3c(c2)OCO3)cc(OC)c1OC | 5.5 | 1.1 | -4.3 | 76.7* | · | 0.8
CC(NC(=S)NC1CCCCC1)c1ccc(C(C)(C)C)cc1 (centres undefined) | 2.6 | 5.0 | 0.2 | 55.6* | 2.4 | 3.0
CCCc1c(Cc2cccc(F)c2)ncn1Cc1cccc(-c2ccccc2)c1 | · | 24.0 | · | · | · | ·
O=CNc1ccc2c(c1)Cc1cccc(NC=O)c1-2 | · | 4.2 | · | · | -3.7 | ·
O=C1CN(C(=O)CSc2nnnn2C2CC2)c2ccccc2N1 | 1.1 | -4.5 | 0.1 | · | -0.5 | 0.6
Cc1nnc(SCC(=O)NCCc2ccccc2)s1 | 0.7 | 1.6 | -0.5 | 1.8 | 3.7 | 2.1
CCN(CC)CCOc1ccc(/C(=C(\Cl)c2ccccc2)c2ccccc2)cc1 | -1.4 | 5.2 | 17.5* | 22.6 | 9.4 | 2.9
COc1cc(OC)cc(-c2c(C#Cc3ccsc3)c3cc(-c4cc(F)cc(F)c4)ccc3n2C)c1 | 1.9 | -9.2 | · | · | -5.7 | ·
CN(C)CCNC(=O)C(=O)Nc1cc2c3c(c1)CCN3C(=O)CC2 | -2.9 | -1.0 | -4.5 | 1.3 | 3.4 | 0.3
O=C(CCn1cnc(-c2ccccc2)c1-c1ccccc1)N/N=C/c1ccccc1O | -1.2 | 0.2 | 0.8 | 76.3* | 0.1 | 2.7
Cc1cccc(-n2nc(C(=O)c3ccco3)cc(-c3nc4ccccc4[nH]3)c2=N)c1 | -0.1 | 3.4 | -2.5 | ? | -2.3 | 2.9
Cc1cc(C)n(Cc2cccc(C(=O)N/N=C/c3cccnc3)c2)n1 | · | -0.7 | · | -1.4 | 3.4 | ·
COC(=O)c1cc(OC)c(OC)cc1NC(=O)c1ccc(C)o1 | -0.9 | 0.7 | 3.9 | -14.8 | 6.2 | 3.3
O=c1[nH]nnc2c1ncn2C1OC(CO)C(O)C1O (centres undefined) | · | -9.6 | · | · | · | ·
Cc1ccc(S(=O)(=O)NCCc2cn3nc(C)c(C)nc3n2)cc1C | 5.3 | -7.2 | 0.1 | -9.7 | -4.0 | 0.3
Cc1cc(C)cc(OC(C)C(=O)Nc2ccccc2C(=O)NCc2cccnc2)c1 (centres undefined) | 3.8 | -0.6 | 2.4 | -13.9 | 0.4 | 3.0
CCOc1ccc2nc(NC(=O)CSc3nc4c(c(=O)n(C)c(=O)n4C)n3C(C)C)sc2c1 | -3.3 | 0.2 | 0.5 | 23.0 | -1.5 | 1.0
COc1cc(/C=C/C(=O)OCC(=O)N2c3ccccc3NC(=O)C2(C)C)cc(OC)c1OC | 1.6 | -0.8 | -0.5 | · | 4.2 | 1.9
C=C(C)COc1ccc(-c2[nH]ncc2Oc2cccc(OC)c2)c(O)c1 | -4.1 | -0.8 | -0.4 | 75.7* | 11.0 | 2.7
CCS(=O)(=O)N1Cc2ccccc2CC1C(=O)Nc1nnc(SCc2c(Cl)cccc2Cl)s1 (centres undefined) | -3.4 | 0.1 | 17.4* | 24.7 | 5.2 | 0.5
COc1cccc(OC)c1C(=O)NC(=O)Oc1c(F)cccc1F | -5.7 | 2.9 | 0.7 | 4.3 | 0.8 | -0.4
Cc1cccc(C)c1NC(=O)C(c1ccncc1)N1CCN(CCN(C)C)CC1 (centres undefined) | · | -0.2 | · | · | · | ·
CC(C)(C)c1nc(NC(=O)Nc2ccccc2)sc1Br | -2.0 | 17.8 | -0.7 | 67.8* | 4.7 | -0.5
CC(/C=C/c1ccccc1)=N\Nc1nc(C)cc(C)n1 | 0.5 | -4.6 | -1.8 | 0.2 | -7.5 | -1.9
O=C1c2cccc3c(O)ccc(c23)C(=O)N1c1ccc(Cl)cc1 | -32.2 | -1.0 | -9.3 | 14.8 | 52.2* | -10.3
SMILES | IDE cell inh | Granule exo inh | PP1 inh | SKKanGAS inh | IDE cell activ | PP5 primary
CCN1C(=O)[C@H]2[C@@H](c3ccc(C(F)(F)F)cc3)N[C@]3(CCCN(Cc4ccc(Cl)cc4)C3=O)[C@H]2C1=O | · | 0.2 | · | · | · | ·
N#CC1=C(c2ccccc2)/C(=C/c2ccccc2)OC1=O | -3.8 | 66.0* | 4.7 | 56.8* | 3.9 | 0.6
C=CC1=C(C(=O)O)N2C(=O)[C@@H](NC(=O)/C(=N\O)c3csc(N)n3)[C@H]2SC1 (stereo in doubt) | 0.1 | -10.9 | 0.9 | 106.9* | 1.1 | 1.4
O=C(c1ccc2c3n(nc2c1)-c1ccccc1CO3)N1CCCCC1 | -3.4 | -5.7 | 2.0 | 51.2* | -1.4 | 1.4
Oc1ccc(Br)cc1/C=N/Nc1ncc(-c2ccccc2)cn1 | -1.3 | 0.4 | 10.1 | 82.7* | 4.5 | -1.0
CCN(CC(=O)Nc1c(F)cccc1F)C(=O)c1cccnc1Sc1ccccc1 | 0.7 | -7.9 | -5.1 | -21.9 | 4.8 | -1.6
O=C(CCC(=O)Nc1ccc(Br)cc1)N/N=C/c1ccccc1O | 5.2 | 1.5 | 1.3 | 83.1* | 3.7 | 2.3
CCCCCCCCOC(=O)/C=C/c1c(C)[nH]c(=O)[nH]c1=O | 1.0 | 7.9 | -1.6 | 64.1* | 3.8 | 0.8
